EphB4 antag: antagonists of human EphB4-ephrin-B2 interaction | EphB4 LBD / TNYL-RAW-Alexa532 peptide, fluorescence polarization | inhibition, % at 7 µM | 0.15% of 97,000 active | AID 720;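 active = inhibition above the screen-wide mean inhibition plus 3 SD, cut at about 15% in these data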;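 note: 0% = DMSO wells and 100% = excess unlabeled TNYL-RAW peptide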
CYP2C9 activ: CYP2C9 (human) activation; P11712; recombinant CYP2C9, luciferin-H conversion, luminescence; stronger effect = higher value; factor 1 = untreated enzyme, 0 = blocked; activation factor at 5 µM; 1.4% of 96,000 active;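 active = activation factor of 2 or more for CYP2C9 at a 5 µM dose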;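 note: 0 = sulfaphenazole-blocked wells and 1 = vehicle-only wells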
CYP2C19 activ: cytochrome P450 2C19 (human) activation; AID 1025; activation factor at 5 µM; recombinant CYP2C19, luciferin-H EGE luminescence; stronger effect = higher value; 0 = fully inhibited enzyme, 1 = untreated enzyme; P33261; 96,000 tested, under 10 active;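 active = activation factor of at least 2 at 5 µM in the primary screen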;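 note: 0 = wells with 2.5 mM tranylcypromine and 1 = vehicle-only wells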
Target sequence (P33261 whole entry, looked up): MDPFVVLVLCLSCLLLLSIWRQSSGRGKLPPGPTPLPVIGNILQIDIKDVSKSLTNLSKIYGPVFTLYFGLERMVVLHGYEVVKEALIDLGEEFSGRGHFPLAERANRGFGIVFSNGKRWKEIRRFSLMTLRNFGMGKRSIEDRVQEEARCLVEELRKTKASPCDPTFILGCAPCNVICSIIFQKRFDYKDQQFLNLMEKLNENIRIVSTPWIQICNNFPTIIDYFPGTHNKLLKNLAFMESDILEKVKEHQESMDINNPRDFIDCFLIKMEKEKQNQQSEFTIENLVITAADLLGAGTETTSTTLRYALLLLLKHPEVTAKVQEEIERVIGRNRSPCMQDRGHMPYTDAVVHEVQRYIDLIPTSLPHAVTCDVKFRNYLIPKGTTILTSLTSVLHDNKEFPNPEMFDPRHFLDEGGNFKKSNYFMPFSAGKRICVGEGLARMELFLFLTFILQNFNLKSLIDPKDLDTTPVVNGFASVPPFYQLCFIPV
CYP2C19 inhib: human CYP2C19 inhibition; P33261; CYP2C19 Supersomes, luciferin-H EGE luminescence, 30 min; inhibition, % at 5 µM; 21% of 96,000 active;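 active = CYP2C19 inhibition above a set limit at 5 µM in the primary screen, cut at about 50% in these data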;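 note: plate controls were negative control wells for no effect and 2.5 mM tranylcypromine positive control for full effect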
CYP2C9 inh: human CYP2C9 inhibition. P11712. CYP2C9 Supersomes, luciferin-H conversion, luminescence. inhibition, % at 5 µM. 20% of 96,000 active;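 active = blocking of liver enzyme CYP2C9 beyond about 50% at 5 µM, limit read from the data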
Numbers without * were called inactive; nt = not tested or not shown. An excerpt weighted towards active compounds, which were near 27% of everything screened.

SMILES	EphB4 antag	CYP2C9 activ	CYP2C19 activ	CYP2C19 inhib	CYP2C9 inh
CCOc1ccc(CN(CCO)CCO)cc1C(=O)OC	3.6	0.9	1	-3.6	5.0
CC(C)CCOC(=O)C1C(c2ccccc2)C(C(=O)O)C1c1ccccc1 (stereo not given)	4.4	0.8	0.4	59.3*	22.8
Cc1cccc(N=C2Sc3nc4c(C)c(C)ccc4cc3CN2CCN2CCOCC2)c1	3.4	0.5	0.8	16.5	47.4
Cn1cccc1Cc1nnc(SCC(=O)NCc2ccc(F)cc2)n1-c1ccc(F)cc1	nt	0.7	0.9	13.4	26.5
COc1ccc(Cn2c3nc4ccccc4nc3c3c(=O)n(Cc4ccco4)cnc32)cc1	nt	0.4	0.7	32.3	62.2*
O=C(C1CCCN(S(=O)(=O)c2cnc[nH]2)C1)N(CCc1ccccc1)Cc1ccccc1 (stereo not given)	-5.7	0.5	0.3	73.6*	46.7
CCOc1ccc(C(=O)NCc2ccncc2)cc1	0.4	0.9	0.6	37.0	13.9
COc1ccc(N(CC(=O)NCc2ccco2)S(=O)(=O)c2c(C)nn(C)c2C)cc1	3.7	0.8	0.3	74.8*	19.6
O=C1c2ccccc2C(Nc2ccccc2)N1c1cccnc1 (stereo not given)	1.3	0.9	0.3	69.7*	14.3
COc1ccc(OC)c(C(=O)CSc2nnc(Cc3cccs3)n2CCc2ccccc2)c1	5.1	0.6	0.4	55.2*	36.9
Cn1cc(C(=O)c2cccc(Cl)c2Cl)cc1C(=O)O	-1.6	1.1	1.1	-8.6	-7.6
Cc1ccc(NC(=O)CS(=O)Cc2nc(-c3ccc(C)cc3)oc2C)cc1 (stereo not given)	0.8	0.4	0.6	36.3	60.2*
CC(C)CC(=O)N1CCN(C(=O)c2cccc(F)c2)CC1	-0.4	1.1	0.7	27.2	-12.3
N#CC1(c2nc3ccccc3[nH]2)CC1c1ccc2c(c1)OCO2 (stereo not given)	3.9	0.4	0.1	91.9*	64.0*
N=c1sccn1CC(=O)N1CCc2ccccc21	-3.7	1.1	1.1	-7.3	-5.6
Cn1c(SCCC(=O)O)nnc1-c1ccncc1	-1.7	nt	nt	nt	nt
CC(C)NC(=O)Cn1cnc2c1c(=O)n(C)c(=O)n2C	-8.2	1.1	1.2	-18.1	-15.0
O=C1C(Cc2ccc(O)cc2)NC(=S)N1c1ccccc1 (stereo not given)	3.1	0.6	0.4	56.9*	38.4
COC(=O)c1cn(NC(=O)c2ccc(F)cc2)c(=O)c2ccccc12	-9.7	0.7	0.9	13.1	26.1
Cc1cccc(NC(=O)CN(c2ccc(C(C)C)cc2)S(=O)(=O)c2c(C)nn(C)c2C)n1	-4.8	0	0	96.3*	96.9*
O=C(Cn1cnc2c(nnn2-c2ccc(F)cc2)c1=O)N1CCCc2ccccc21	8.3	0.9	1	-3.7	11.0
Cc1cc2oc(=O)cc(Cn3ccnc3)c2cc1C	-4.5	0.4	0	100.4*	56.6*
CC1=C(C(=O)Nc2ccccc2)C(c2ccncc2)C(C#N)=C(SCC(=O)NC2CC2)N1 (stereo not given)	-5.9	0.2	0.1	85.3*	77.2*
O=C(Cn1c(=O)oc2cc(S(=O)(=O)N3CCCC3)ccc21)NCc1ccc(F)cc1	-1.1	0.1	0.9	5.4	85.1*
Nn1c(Cc2cccc3ccccc23)nnc1SC1CCOC1=O (stereo not given)	-6.8	2.9*	0.4	55.4*	-191.2
SMILES	EphB4 antag	CYP2C9 activ	CYP2C19 activ	CYP2C19 inhib	CYP2C9 inh
O=C(NCc1ccc(F)cc1)c1ccc(CS(=O)(=O)Cc2ccccc2F)o1	5.9	1.1	0.7	30.0	-7.5
N#CC(c1ccccc1)(c1ncc(C(F)(F)F)cc1Cl)N1CCOCC1 (stereo not given)	2.8	1	0.8	20.4	1.4
CCOC(=O)C(NCc1ccc2c(c1)OCO2)(NC(=O)c1ccccc1)C(F)(F)F (stereo not given)	2.4	0.3	0	96.2*	74.1*
NCCCCCc1nnc(SCc2ccc(Cl)cc2Cl)o1	-3.0	0.6	0.4	61.4*	37.3
CCOc1ccc(OCC)c(NC(=O)CN(c2ccc(C)cc2)S(=O)(=O)c2c(C)noc2C)c1	7.8	0.1	0.6	41.8	91.7*
Cc1ccc(NS(=O)(=O)c2ccc(C(=O)N3CCCN(C)CC3)cc2)cc1	-3.0	nt	nt	nt	nt
COc1ccc(C(=O)N2CCN(c3c(C)cccc3C)CC2)cc1OC	5.7	0.8	0.6	39.3	21.1
N#Cc1c(N)n(CCc2ccc(F)cc2)c2nc3ccccc3nc12	6.7	0.2	0	99.2*	80.2*
COC(=O)Cn1nc(C)c2ccccc2c1=O	1.4	nt	nt	nt	nt
COC(=O)C1=C(C)N(CCc2ccc(OC)cc2)C(=O)C1	9.8	0.9	0.2	78.2*	14.5
Clc1ccc(COc2ccccn2)cc1Cl	2.7	1	0.3	70.7*	1.6
CC(=O)N=C1SC2CS(=O)(=O)CC2N1c1ccccc1Cl (stereo not given)	-0.5	0.9	0.8	18.2	13.7
Cc1ccc(-c2nnc(SCC(=O)N3c4ccccc4NC(=O)C3(C)C)n2N)cc1	-0.4	1	1	3.9	1.3
Cc1nn(C)c(C(=O)N2CCc3ccccc32)c1Cl	10.6	nt	nt	nt	nt
O=C(c1cccc(S(=O)(=O)N2CCCCC2)c1)N1CCN(S(=O)(=O)c2ccc(F)cc2)CC1	-0.5	0.6	0.6	35.2	41.2
COc1ccc(NC(=O)c2ccco2)cc1NC(=O)c1ccco1	nt	0.9	1	-1.4	6.4
COc1ccc(C(=O)Nc2sc3c(c2C(=O)NCc2ccco2)CCCC3)cc1OC	4.5	0.1	0.5	51.0*	85.9*
Cc1ccnc(NC(=O)C2CCN(S(=O)(=O)c3cccc4nonc34)CC2)c1	-8.0	1	0.9	10.1	-0.3
Cc1ccc(C)c(NS(=O)(=O)c2cc(C(=O)N3CCc4ccccc4C3)ccc2Cl)c1	-7.5	0.4	0.6	35.7	59.0*
Cc1cc(C)c(S(C)(=O)=O)c(Oc2cccc(Cl)c2)n1	-1.2	0.9	0.9	14.3	12.4
Cc1ccc(S(=O)(=O)N2CCCC2C(=O)N(C)Cc2cccs2)cc1 (stereo not given)	4.0	1.3	0.7	31.8	-27.5
COc1ccc(/C=C(/NC(=O)c2ccccc2)C(=O)N/N=C/c2ccc3c(c2)OCO3)cc1OC	6.8	0.9	0.6	39.9	7.0
CCCc1nc2ccccc2n1CCOC	-0.9	1	1	4.3	4.5
CCOc1cc(/C=N/O)cc(Br)c1OCC	1.2	nt	nt	nt	nt
Cc1ccc(S(=O)(=O)NCCN2CCOCC2)cc1	7.9	1.1	0.8	19.7	-5.5
Cc1ccc(S(=O)(=O)Cc2csc(N)n2)cc1	nt	1.1	0.7	30.1	-14.3
CCN(CC1COc2ccccc2O1)C(=S)Nc1ccccc1 (stereo not given)	-2.5	0.6	0.4	56.5*	42.0
CCN(CCNc1ccc(Cl)cc1[N+](=O)[O-])C(=O)c1cc([N+](=O)[O-])c(N(C)C)cc1OC	-0.1	0.2	0.2	75.9*	79.7*
CCCCC(=O)Nc1ccnc(-c2cccnc2)n1	-0.7	0.2	0	97.8*	76.2*
O=C(Nc1cccc(C(F)(F)F)c1)c1cc(-c2cccs2)on1	-1.8	2.5*	1.1	-5.8	-146.9

Bioassay records (PubChem BioAssay)
